Laboratory results reported in PubChem BioAssay (NCATS).
Inconclusive results are not listed. The source made the active and inactive calls. The call rests on the fitted dose curve; in most records, active means well fitted curve in the direction sought with a large enough effect; inconclusive means small, poorly fitted or top-dose-only effect, or another doubt; inactive means no such curve, though single readings can be large; an effect the other way counts as inactive or inconclusive.

Key:
[1] = Quantitative High-Throughput drug screen in 47 multiple myeloma cell lines against the NCATS MIPE library collection: KMM1_JCRB cell viability assay (AID 1918960); further: nearly all actives have a fitted effect of over 30% in size
Method in brief: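 Cell viability inhibition in this qHTS is measured via ATP content (CellTiter-Glo) after 48 h drug exposure at 37 °C. Wells hold 500 cells; DMSO-treated wells define 100% and medium-only wells 0%.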

[2] = Quantitative High-Throughput drug screen in 47 multiple myeloma cell lines against the NCATS MIPE library collection: KHM11_PLB cell viability assay (AID 1918962); further: nearly all actives have a fitted effect of over 35% in size
Method in brief: (§1)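 Relative luminescence from CellTiter-Glo served as the viability signal, referenced to DMSO-treated (100%) and cell-free medium (0%) controls. Treatment lasted 48 hours at 37C with 500 cells per well.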

[3] = Quantitative High-Throughput drug screen in 47 multiple myeloma cell lines against the NCATS MIPE library collection: INA6_PLB cell viability assay (AID 1918965; further: nearly all actives have a fitted effect of over 55% in size)
Method in brief: as §1

[4] = Quantitative High-Throughput drug screen in 47 multiple myeloma cell lines against the NCATS MIPE library collection: KMS27_JCRB cell viability assay (AID 1918970); further: nearly all actives have a fitted effect of over 30% in size
Method in brief: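 Myeloma cells (500 per well) were exposed to MIPE 4.0 compounds for 48 h at 37 °C, 5% CO2; viability was read as ATP luminescence with CellTiter-Glo, normalized to DMSO-only (100%) and media-only (0%) wells.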

[5] = Quantitative High-Throughput drug screen in 47 multiple myeloma cell lines against the NCATS MIPE library collection: JIM3_ECACC cell viability assay (AID 1918963; further: nearly all actives have a fitted effect of over 35% in size)
Method in brief: as §1

[6] = Quantitative High-Throughput drug screen in 47 multiple myeloma cell lines against the NCATS MIPE library collection: JIM1_ECACC cell viability assay (AID 1918964)
Method in brief: (§2)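 Luminescent ATP measurement with CellTiter-Glo gives viability, scaled between DMSO-only wells (100%) and media-only wells (0%). Cells, 500 per well, faced library compounds for 48 hours at 37C.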

[7] = Quantitative High-Throughput drug screen in 47 multiple myeloma cell lines against the NCATS MIPE library collection: Karpas25_ECACC cell viability assay (AID 1918968; further: nearly all actives have a fitted effect of over 35% in size)
Method in brief: as §2

[8] = Quantitative High-Throughput drug screen in 47 multiple myeloma cell lines against the NCATS MIPE library collection: H1112_PLB cell viability assay (AID 1918967; further: nearly all actives have a fitted effect of over 30% in size)
Method in brief: as §2

[9] = Quantitative High-Throughput drug screen in 47 multiple myeloma cell lines against the NCATS MIPE library collection: JJN3_DSMZ cell viability assay (AID 1918966; further: nearly all actives have a fitted effect of over 50% in size)
Method in brief: as §2

[10] = Quantitative High-Throughput drug screen in 47 multiple myeloma cell lines against the NCATS MIPE library collection: Karpas417_ECACC cell viability assay (AID 1918961); details: Karpas417 myeloma viability, CellTiter-Glo ATP luminescence, 48 h; viability (% of DMSO): at 45.8 µM (top of the series)
Method in brief: as §1
Potency means the concentration at half of the fitted maximal effect.

Question: For O=C1NC(=O)C(=Cc2ccc(-c3ccc(F)cc3)o2)S1, which Potency [1] is on record?
Answer: The Potency was 5.9 µM (active).

Question: What about the Potency [2] of the same molecule?
Answer: Its Potency is “inactive”.

Question: What about the Potency [3] of the same molecule?
Answer: The Potency was “inactive”.

Question: What about the Potency [4] of the same molecule?
Answer: Its Potency is “inactive”.

Question: What does the source list for CC(C)(C)C(=O)Oc1ccc2c(c1)nc(NC(=O)c1cccc([N+](=O)[O-])c1)n2CCCO?
Answer: Potency [1]: inactive; Potency [5]: inactive; Potency [6]: inactive; Potency [7]: inactive; Potency [4]: inactive

Question: With CC(C)C(=O)Nc1ncc(-c2cc(C(F)F)nn2-c2c(Cl)cccc2Cl)s1 as the molecule, how does the Potency [1] read?
Answer: Its Potency is 16.6 µM (active).

Question: And the Potency [5]?
Answer: The Potency was 23.5 µM (active).

Question: What about the Potency [6] of the same molecule?
Answer: Its Potency is 10.5 µM (active).

Question: And the Potency [3]?
Answer: Its Potency is 23.5 µM (active).

Question: And the Potency [7]?
Answer: The Potency was 20.9 µM (active).

Question: And the Potency [4]?
Answer: The Potency was 14.8 µM (active).

Question: What does the source list for N#Cc1ccc(NC(=O)Nc2ccccc2Br)c2n[nH]nc12?
Answer: Potency [1]: 20.9 µM (active); Potency [5]: inactive; Potency [6]: 8.33 µM (active); Potency [7]: 16.6 µM (active); Potency [4]: 13.2 µM (active)

Question: For CC(C)n1cnc2c(NCCCCCCNC(=O)OC(C)(C)C)nc(NCCO)nc21, which Potency [1] is on record?
Answer: Its Potency is 7.43 µM (active).

Question: And the Potency [5]?
Answer: Its Potency is 18.7 µM (active).

Question: What about the Potency [6] of the same molecule?
Answer: Its Potency is “inactive”.

Question: What about the Potency [3] of the same molecule?
Answer: Its Potency is 23.5 µM (active).

Question: What about the Potency [8] of the same molecule?
Answer: Its Potency is 23.5 µM (active).

Question: For CC[C@@H]1C=C(C)C[C@H](C)C[C@H](OC)[C@H]2O[C@@](O)(C(=O)C(=O)N3CCCC[C@@H]3C(=O)O[C@H](C(C)=C[C@@H]3CC[C@H](Cl)[C@H](OC)C3)[C@H](C)[C@@H](O)CC1=O)[C@H](C)C[C@H]2OC, which Potency [1] is on record?
Answer: Its Potency is 8.33 µM (active).

Question: What about the Potency [5] of the same molecule?
Answer: The Potency was 18.7 µM (active).

Question: And the Potency [3]?
Answer: Its Potency is 5.26 µM (active).

Question: And the Potency [9]?
Answer: The Potency was 20.9 µM (active).

Question: With C[C@H](NC(=O)C(=O)Nc1ccccc1C(C)(C)C)C(=O)N[C@@H](CC(=O)O)C(=O)COc1c(F)c(F)cc(F)c1F as the molecule, how does the Potency [1] read?
Answer: The Potency was 1.66 µM (active).

Question: What about the Potency [5] of the same molecule?
Answer: Its Potency is “inactive”.

Question: What about the Potency [6] of the same molecule?
Answer: Its Potency is 4.18 µM (active).

Question: What about the Potency [3] of the same molecule?
Answer: The Potency was 18.7 µM (active).

Question: And the Potency [4]?
Answer: Its Potency is 3.32 µM (active).

Question: Which results are given for CCn1cc(C(=O)O)c(=O)c2ccc(C)nc21?
Answer: Potency [1]: inactive; Potency [5]: inactive; Potency [6]: inactive; Potency [8]: inactive; Potency [7]: inactive

Question: What does the source list for COc1ccc2cccc(CCNC(C)=O)c2c1?
Answer: Potency [1]: inactive; Potency [2]: inactive; Potency [5]: inactive; Potency [8]: inactive; Potency [7]: inactive

Question: For O=C(Nc1c(Cl)cncc1Cl)c1ccc(OC(F)F)c(OCC2CC2)c1, which Potency [1] is on record?
Answer: Its Potency is “inactive”.

Question: What about the Potency [5] of the same molecule?
Answer: The Potency was “inactive”.

Question: What about the Potency [3] of the same molecule?
Answer: The Potency was 37.2 µM (active).

Question: And the Potency [9]?
Answer: Its Potency is “inactive”.

Question: Which results are given for O=c1c(-c2ccc(O)cc2)coc2cc(O)ccc12?
Answer: Potency [1]: inactive; Potency [5]: inactive; Potency [6]: inactive; Potency [3]: inactive; Potency [7]: inactive

Question: For COCCOc1nc(-c2ccc(Cl)c(Cl)c2)n(-c2ccc(NC(=O)CCl)cc2)n1, which Potency [1] is on record?
Answer: The Potency was 14.8 µM (active).

Question: What about the Potency [2] of the same molecule?
Answer: The Potency was 11.8 µM (active).

Question: And the Potency [6]?
Answer: Its Potency is 14.8 µM (active).

Question: And the Potency [3]?
Answer: The Potency was 11.8 µM (active).

Question: What about the Potency [9] of the same molecule?
Answer: Its Potency is 23.5 µM (active).

Question: What about the Potency [8] of the same molecule?
Answer: Its Potency is 14.8 µM (active).

Question: What about the Potency [7] of the same molecule?
Answer: Its Potency is 5.26 µM (active).

Question: And the Potency [4]?
Answer: Its Potency is 16.6 µM (active).

Question: Which results are given for CO[C@H]1C=CO[C@@]2(C)Oc3c(C)c(O)c4c(O)c(c5c(c4c3C2=O)NC2(CCN(CC(C)C)CC2)N=5)=NC(=O)C(C)=CC=C[C@H](C)[C@H](O)[C@@H](C)[C@@H](O)[C@@H](C)[C@H](OC(C)=O)[C@H]1C?
Answer: Potency [1]: inactive; Potency [5]: inactive; Potency [6]: inactive; Potency [8]: inactive; Potency [7]: 16.6 µM (active)

Question: With COc1ccc(-n2c(C)c([N+](=O)[O-])c3ccc(O)cc32)cc1 as the molecule, how does the Potency [1] read?
Answer: The Potency was “inactive”.

Question: What about the Potency [2] of the same molecule?
Answer: The Potency was “inactive”.

Question: What about the Potency [5] of the same molecule?
Answer: The Potency was “inactive”.

Question: What about the Potency [8] of the same molecule?
Answer: The Potency was “inactive”.

Question: And the Potency [7]?
Answer: Its Potency is 26.4 µM (active).

Question: Which Potency [1] does the source give for Oc1ccc(C2=Cc3ccc(O)cc3OC2)cc1 here?
Answer: The Potency was 2.64 µM (active).

Question: What about the Potency [2] of the same molecule?
Answer: Its Potency is 5.26 µM (active).

Question: What about the Potency [6] of the same molecule?
Answer: Its Potency is 3.32 µM (active).

Question: What about the Potency [3] of the same molecule?
Answer: The Potency was 0.662 µM (active).

Question: And the Potency [9]?
Answer: The Potency was 1.48 µM (active).

Question: What about the Potency [4] of the same molecule?
Answer: Its Potency is 2.09 µM (active).

Question: For O=c1cc(CN2CCOCC2)occ1OCCCCCSc1ccnc2cc(C(F)(F)F)ccc12, which Potency [1] is on record?
Answer: Its Potency is 13.2 µM (active).

Question: What about the Potency [5] of the same molecule?
Answer: Its Potency is 4.69 µM (active).

Question: And the Potency [6]?
Answer: The Potency was 18.7 µM (active).

Question: And the Potency [3]?
Answer: The Potency was 7.43 µM (active).

Question: What about the Potency [9] of the same molecule?
Answer: The Potency was 7.43 µM (active).

Question: What about the Potency [8] of the same molecule?
Answer: Its Potency is 0.833 µM (active).

Question: And the Potency [7]?
Answer: The Potency was 0.743 µM (active).

Question: For COc1ccc(C2Sc3ccccc3N(CCN(C)C)C(=O)C2OC(C)=O)cc1 (stereo not given), which Potency [1] is on record?
Answer: The Potency was “inactive”.

Question: And the Potency [2]?
Answer: The Potency was “inactive”.

Question: What about the Potency [5] of the same molecule?
Answer: Its Potency is “inactive”.

Question: And the Potency [9]?
Answer: The Potency was “inactive”.

Question: And the Potency [7]?
Answer: The Potency was “inactive”.

Question: What does the source list for Cc1ccc([C@@H]2O[C@H](CO)[C@@H](O)[C@H](O)[C@@H]2O)cc1Cc1ccc(-c2ccc(F)cc2)s1?
Answer: Potency [1]: 16.6 µM (active); Potency [8]: inactive; Potency [4]: 23.5 µM (active)

Question: Which results are given for O=C(O)CCC1CCC(c2cc(F)ccc2F)(S(=O)(=O)c2ccc(Cl)cc2)CC1 (stereo not given)?
Answer: Potency [1]: 16.6 µM (active); Potency [5]: inactive; Potency [3]: 3.32 µM (active); Potency [9]: inactive; Potency [8]: 9.35 µM (active); Potency [7]: 8.33 µM (active); Potency [4]: 2.64 µM (active)

Question: With CN(C)C1CCN(C(=O)c2ccc(NC(=O)Nc3nc(N4CCOCC4)nc(N4CCOCC4)n3)cc2)CC1 as the molecule, how does the Potency [10] read?
Answer: The Potency was 0.0662 µM (active).

Question: What about the Potency [5] of the same molecule?
Answer: The Potency was 0.209 µM (active).

Question: What about the Potency [9] of the same molecule?
Answer: The Potency was 0.0833 µM (active).

Question: Which Potency [1] does the source give for O=C(Nc1cccc(Br)c1)c1cccc(S(=O)(=O)N2CCCCCC2)c1 here?
Answer: Its Potency is 16.6 µM (active).

Question: And the Potency [6]?
Answer: Its Potency is 7.43 µM (active).

Question: What about the Potency [3] of the same molecule?
Answer: The Potency was 18.7 µM (active).

Question: And the Potency [9]?
Answer: The Potency was 20.9 µM (active).

Question: Which results are given for C[N+]1(C)[C@@H]2CC(OC(=O)[C@H](CO)c3ccccc3)C[C@H]1[C@H]1O[C@@H]12 (stereo not given in full)?
Answer: Potency [1]: inactive; Potency [6]: inactive; Potency [8]: inactive; Potency [4]: inactive
